PubChem BioAssay AID1159580 (chemical genetic matrix, 2015)
Where “and” joins values, the source holds several entries; their conditions need not be identical. Identical values can stand only once. Hit rate of the full screen: of about 5,500 compounds, about 2,000 (36%) were called active. Inconclusive results (about 18%) are left out. Rule as the data show it: active = normalized growth mostly below about 0.91 (no sharp cut-off); inconclusive = no clear call, values can overlap the other calls; inactive = mostly above about 0.92. This is one part of the list.

Test: chemical genetic growth profiling, strain panel (AID 1159580);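 also: tested at 20 µM; growth read once vehicle control cultures reached saturation at 30 °C; 1 = growth at the plate median or of vehicle wells; lower values mean less growth of the strain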
Settings: S. cerevisiae deletion strains, growth OD

Measured: normalized growth

CC(C)c1c(O)ccc2c1CCC1C(C)(C)CCC[C@]21C (stereo partly specified)
inactive: locus YCL069W, strain vba3, hits give low values 0.932 | locus YDL005C, strain med2, hits give low values 0.961 | locus YDR001C, strain nth1, hits give low values 1 | locus YDR334W, strain swr1, hits give low values 0.974 | locus YEL037C, strain rad23, hits give low values 0.991 | locus YER111C, strain swi4, hits give low values 0.971 | locus YER155C, strain BEM2 (second series), hits give low values 0.925 | locus YFR010W, strain ubp6, hits give low values 0.929 | locus YGL173C, strain kem1, hits give low values 0.947 | locus YJL092W, strain hpr5, hits give low values 0.926 | locus YJL115W, strain asf1, hits give low values 1.02 | locus YJL154C, strain vps35, hits give low values 1.01
active: locus YAL013W, strain DEP1, hits give low values 0.063 | locus YAL021C, strain ccr4, hits give low values 0.888 | locus YAL026C, strain drs2, hits give low values 0.451 | locus YAL030W, strain snc1, hits give low values 0.319 | locus YBL061C, strain skt5, hits give low values 0.329 | locus YBR009C, strain hhf1, hits give low values 0.182 | locus YBR021W, strain FUR4, hits give low values 0.517 | locus YBR023C, strain chs3, hits give low values 0.43 | locus YBR171W, strain sec66, hits give low values 0.606 | locus YBR229C, strain ROT2, hits give low values 0.245 | locus YBR231C, strain swc5, hits give low values 0.258 | locus YBR279W, strain paf1, hits give low values 0.769 | locus YCL011C, strain gbp2, hits give low values 0.365 | locus YCL016C, strain dcc1, hits give low values 0.353 | locus YCL029C, strain bik1, hits give low values 0.29 | locus YCR088W, strain abp1, hits give low values 0.848 | locus YDL035C, strain GPR1, hits give low values 0.118 | locus YDL040C, strain nat1, hits give low values 0.749 | locus YDL074C, strain BRE1, hits give low values 0.111 | locus YDL101C, strain DUN1, hits give low values 0.185 | locus YDL134C, strain PPH21, hits give low values 0.0876 | locus YDL185W, strain tfp1, hits give low values 0.135 | locus YDL192W, strain arf1, hits give low values 0.139 | locus YDR069C, strain doa4, hits give low values 0.842 | locus YDR101C, strain arx1, hits give low values 0.43 | locus YDR137W, strain rgp1, hits give low values 0.134 | locus YDR150W, strain NUM1, hits give low values 0.399 | locus YDR159W, strain sac3, hits give low values 0.304 | locus YDR162C, strain NBP2, hits give low values 0.0592 | locus YDR195W, strain ref2 0.163 | locus YDR297W, strain sur2, hits give low values 0.353 | locus YDR318W, strain mcm21, hits give low values 0.182 | locus YDR335W, strain msn5, hits give low values 0.863 | locus YDR388W, hits give low values 0.38 | locus YDR392W, strain spt3, hits give low values 0.141 | locus YDR502C, strain sam2, hits give low values 0.185 | locus YEL003W, strain gim4, hits give low values 0.543 | locus YEL061C, strain CIN8 (second series), hits give low values 0.667 | locus YER015W, strain faa2, hits give low values 0.548 | locus YER016W, strain bim1, hits give low values 0.302 | locus YER110C, hits give low values 0.713 | locus YER155C, strain BEM2, hits give low values 0.0776 | locus YER167W, strain BCK2, hits give low values 0.0994 | locus YGL078C, strain dbp3, hits give low values 0.835 | locus YGL086W, strain mad1, hits give low values 0.135 | locus YGL167C, strain pmr1, hits give low values 0.248 | locus YGL227W, strain vid30, hits give low values 0.691 | locus YGL240W, strain doc1, hits give low values 0.822 | locus YGL248W, strain PDE1, hits give low values 0.113 | locus YGL253W, strain hxk2, hits give low values 0.67 | locus YGR135W, strain pre9, hits give low values 0.373 | locus YGR252W, strain gcn5, hits give low values 0.212 | locus YHR013C, strain ard1, hits give low values 0.548 | locus YHR027C, strain rpn1, hits give low values 0.527 | locus YHR030C, strain SLT2, hits give low values 0.06 and 0.129 | locus YHR079C, strain IRE1 (second series), hits give low values 0.335 | locus YHR079C, strain IRE1, hits give low values 0.215 | locus YHR094C, strain hxt1, hits give low values 0.272 | locus YHR129C, strain ARP1, hits give low values 0.0824 | locus YHR142W, strain chs7, hits give low values 0.682 | locus YHR200W, strain rpn10, hits give low values 0.309 | locus YIL066C, strain RNR3, hits give low values 0.111 | locus YIL073C, strain SPO22, hits give low values 0.181 | locus YIL125W, strain kgd1, hits give low values 0.395 | locus YIR030C, strain dcg1, hits give low values 0.292 | locus YJL095W, strain BCK1 (second series), hits give low values 0.103 | locus YJL095W, strain BCK1, hits give low values 0.0705 and 0.204 | locus YJL129C, strain trk1, hits give low values 0.259 | locus YJL134W, strain LCB3, hits give low values 0.373 | locus YJL164C, strain tpk1, hits give low values 0.197 | locus YJL166W, strain qcr8, hits give low values 0.32 | locus YJL168C, strain set2, hits give low values 0.725 | locus YJL187C, strain SWE1 (second series), hits give low values 0.117 | locus YJL187C, strain SWE1, hits give low values 0.403
